Source: PubChem BioAssay (National Center for Advancing Translational Sciences (NCATS))
A selection: hits, their analogues and other compounds. The true share with any hit is near 0.43%.
MmCpn inh – inhibitors of Methanococcus maripaludis chaperonin TRiC (MmCpn) | purified Mm-Cpn ATPase, ADP Transcreener TR-FRET | Potency, µM (doses to about 76.9 µM), without a hit: top-dose activity, negative = inhibition, hits mostly inhibitors | hit rate 0.031% among 330,000 | AID 504842; active = well fitted curve in the direction sought with a large enough effect; inconclusive = small, poorly fitted or top-dose-only effect, or another doubt; inactive = no such curve, though single readings can be large; an effect the other way counts as inactive or inconclusive; also: potency is read from the fitted curve at half-maximal effect; % is scaled to controls: 0 for no effect and ±100 for the full control effect; nearly all actives have a fitted effect of over 80% in size
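Compound-treated chaperonin, 25 nM final, turns over 10 uM ATP at 37°C for 30 min following a 10 min preincubation; ADP generated competes with ADP-d2 for Eu-cryptate antibody, lowering FRET.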
Rango-impB inh – inhibitors of Rango-importin beta complex formation; Q14974; Rango CFP/YFP FRET sensor + importin beta, 45 min; Potency, µM (top dose mostly 92.2 µM), for inactives: at the highest dose inhibition of complex formation; hit rate 0.031% among 340,000;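 also: potency is read from the fitted curve at half-maximal effect; 0% = DMSO wells and 100% = buffer wells lacking importin beta; nearly all actives have a fitted effect of over 15% in size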
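Inhibition scored from the CFP 486 nm/YFP 530 nm FRET ratio 45 min after adding 0.125 microM importin beta to 50 nM Rango biosensor preincubated 5 min with compound (room temperature, PBS with DTT, Tween-20, BSA). No-importin wells as positive control.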
B2AR arrestin – agonists driving beta-arrestin recruitment to human beta2-adrenergic receptor; Potency, µM (highest dose often 46.1 µM), inactives show at the highest dose activation, usual class: activators; P07550; hit rate 0.02% among 330,000; beta-arrestin recruitment to beta2AR, cell-based reporter; AID 492947; active = well fitted curve in the direction sought with a large enough effect; inconclusive = small, poorly fitted or top-dose-only effect, or another doubt; inactive = no such curve, though single readings can be large; an effect the other way counts as inactive or inconclusive;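 also: potency is read from the fitted curve at half-maximal effect; 0% = DMSO controls and full agonism = EC100 isoproterenol or metaproterenol; nearly all actives have a fitted effect of over 65% in size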
Target sequence (P07550 whole entry, looked up): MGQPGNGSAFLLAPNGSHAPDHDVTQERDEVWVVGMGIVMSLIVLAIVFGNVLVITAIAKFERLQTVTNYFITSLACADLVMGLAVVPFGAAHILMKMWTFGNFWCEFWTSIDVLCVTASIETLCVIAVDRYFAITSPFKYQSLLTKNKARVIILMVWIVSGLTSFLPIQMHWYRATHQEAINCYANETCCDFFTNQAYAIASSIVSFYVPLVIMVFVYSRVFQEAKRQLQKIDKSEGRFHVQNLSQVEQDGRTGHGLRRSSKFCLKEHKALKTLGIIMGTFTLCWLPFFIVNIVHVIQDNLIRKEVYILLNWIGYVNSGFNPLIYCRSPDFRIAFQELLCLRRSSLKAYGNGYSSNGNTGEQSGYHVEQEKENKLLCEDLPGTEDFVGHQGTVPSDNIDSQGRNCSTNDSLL
Rango dissoc inh – prevents RanGTP from dissociating the Rango-importin beta complex | Potency, µM (highest dose often 46.1 µM), inactives show at the top dose activity change, negative = inhibition | hit rate 0.071% among 340,000 | Biochemical FRET Rango-importin beta, RanGTP-induced dissociation; also: potency is read from the fitted curve at half-maximal effect; % of control where 0% means no effect; nearly all actives have a fitted effect of over 45% in size
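Rango FRET biosensor (snurportin-1 IBB flanked by N-terminal EYFP and C-terminal CFP10) at 0.1 uM, with 0.25 uM importin beta in PBS, 1mM DTT, 0.02% Tween-20, 0.1% BSA. 0.6 uM Ran, 2mM GTP and 0.2 uM RCC1 were then added for 45 min at room temperature. Inhibition read as loss of FRET rise.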
CCT modulator – modulators of cytosolic chaperonin (CCT/TRiC) activity; purified chaperonin ATPase assay, HTRF ADP detection, 30 min; activity change, % (test concentration not listed), hits read low; hit rate 0.3% among 360,000; AID 651819; in the data active = activity change below about -30%; also: % is scaled to controls: 0 for no effect and ±100 for the full control effect
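We incubate TRiC, 40 or 20 nM final, with library compounds at 76 uM and 10 uM ATP for 30 min at 37 °C. ADP formed is detected with Transcreener HTRF reagents after 30 min at room temperature.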
An asterisk follows results filed as active. Unless noted, calls follow the shape of the full dose curve.

For COC(=O)c1cc(S(=O)(=O)Nc2nn(C)c3ccccc23)oc1C the results were MmCpn inh 2%, Rango-impB inh 2%, B2AR arrestin -1%, Rango dissoc inh -4% and CCT modulator -43*.
NC(=O)C1(C(N)=O)OC1c1ccc(Cl)c(Cl)c1 (centres undefined) was read as MmCpn inh -1%, Rango-impB inh 6%, B2AR arrestin 0%, Rango dissoc inh -27% and CCT modulator -57*.
Screening COc1ccc(-c2noc(CCC(=O)N3CCN(c4ccccc4C)CC3)n2)cc1 returned MmCpn inh 0%, Rango-impB inh 0%, B2AR arrestin -1%, Rango dissoc inh -25% and CCT modulator -1.
For CC(=O)Oc1ccccc1Cn1c(C)c(C(=O)NCc2ccc(Cl)c(Cl)c2)sc1=O the results were CCT modulator -13.
CC(=O)N1CCN(S(=O)(=O)c2cccc(C(=O)Nc3ccc(OC(F)F)cc3)c2)CC1 was read as MmCpn inh 0%, Rango-impB inh 3%, B2AR arrestin 0%, Rango dissoc inh -10% and CCT modulator -39*.
O=C(Cc1c[nH]c2ccccc12)NCc1ccc2c(c1)OCO2 was read as MmCpn inh -3%, Rango-impB inh -1%, B2AR arrestin 0%, Rango dissoc inh 10% and CCT modulator -38*.
Screening O=C(Nc1ccccc1)NN(C(=O)CCl)c1ccccc1 returned MmCpn inh 2%, Rango-impB inh -1%, B2AR arrestin 0%, Rango dissoc inh -11% and CCT modulator -3.
